In PubChem BioAssay AID540333 (Southern Research Specialized Biocontainment Screening …, 2011):
The campaign covered roughly 10,000 compounds. About 320 (3.2%) were called active. Rule as the data show it: active = CPE inhibition mostly above about 9.1% (no sharp cut-off); inactive = mostly below about 7.2%. Shown is part of a subset that was picked to be rich in actives.

Experiment: antivirals protecting cells from dengue CPE – CPE readout, HTS (AID 540333)
Settings: Dengue virus CPE inhibition in host cells, at 20 µM; hits give high values

| Structure (SMILES) | CPE inhibition |
| --- | --- |
| C=CCn1c(SCC(=O)c2[nH]c(C)c(C(=O)OCC)c2C)nc2scc(-c3ccc(OC)cc3)c2c1=O | inactive |
| c1ccc2sc(Nc3nc4cc5c(cc4s3)OCO5)nc2c1 | 0.275% (inactive) |
| COc1ccc(NC(=O)CN2C(=O)C(c3ccccc3)=NC23CCCCCC3)cc1 | 5.39% (inactive) |
| O=C(O)c1cccc2c1C(=O)c1ccc(-c3ccc(F)cc3F)cc1S2(=O)=O | 1.88% (inactive) |
| CCCN1C(=O)/C(=N\OCC(=O)Nc2ccc(C(C)C)cc2)c2ccccc21 | 8.8% (inactive) |
| COC(=O)c1cc(NC(=S)NCc2ccc(Cl)cc2)cc(C(=O)OC)c1 | 13.6% (active) |
| O=C(Nc1ccc(Cl)cc1)c1cccc(N2C(=O)C3C4CCC(C4)C3C2=O)c1 (stereo unspecified) | 2.71% (inactive) |
| O=C(COC(=O)/C=C/c1ccc(OC(F)F)cc1)NCc1cccs1 | 0.315% (inactive) |
| N#C/C(=C\c1ccc(OC(=O)c2ccc(Br)s2)cc1)c1nc2ccccc2[nH]1 | 8.02% (inactive) |
| CCN1CCCC1CN(Cc1cc2ccc(C)cc2[nH]c1=O)C(=S)Nc1ccccc1OC (stereo unspecified) | inactive |
| O=C1S/C(=C\c2ccccc2)C(=O)N1CC(O)Cn1c2ccccc2c2ccccc21 (stereo unspecified) | inactive |
| Cc1ccccc1NC(=O)CSc1nc(N)c2c3c(sc2n1)CSC(C)(C)C3 | 15.7% (active) |
| CNc1nc(Nc2ccc(C)c(Cl)c2)nc(N)c1[N+](=O)[O-] | 9.08% (active) |
| CC(C)C[C@@]12C(=O)N(c3cccc(F)c3)C(=O)N1[C@H](c1ccc(Br)cc1)[C@@H]1C(=O)N(C(C)(C)C)C(=O)[C@@H]12 | 52.3% (active) |
| CCOc1ccc(Br)cc1CSC(=N)N | 13.3% (active) |
| COc1cc(NC(=O)COC(=O)/C=C/c2ccccc2Cl)cc(OC)c1 | 22.1% (active) |
| Cc1ccc(-c2nc(N)sc2CC(=O)OCC(=O)NC2CCCC(C)C2C)cc1 (stereo unspecified) | 0.74% (inactive) |
| COc1ccc(-c2nc(NC(=O)c3ccc(OCC(=O)Nc4ccc(F)cc4)c(OC)c3)sc2C)cc1 | 12.6% (active) |
| COc1ccc(C(C(=O)Nc2ccc3c(c2)OCO3)N(C)C(=O)Cc2c[nH]c3ccccc23)cc1 (stereo unspecified) | 25.8% (active) |
| CCN(Cc1ccccc1)C(=O)C1CCN(CC2CC=CCC2)CC1 (stereo unspecified) | inactive |
| COc1ccc([C@@H]2[C@@H]3C(=O)N(C(C)(C)C)C(=O)[C@@H]3[C@]3(Cc4ccccc4)C(=O)N(c4ccc(OC)cc4)C(=O)N23)cc1 | 0.525% (inactive) |
| Cc1ccc(SCc2cc(=O)[nH]c(Nc3nc(C)c4ccc(C)cc4n3)n2)cc1 | 2.63% (inactive) |
| CC(Sc1ncnc2ccccc12)C(=O)Nc1ccc2c(c1)OCCO2 (stereo unspecified) | 12.4% (active) |

| Structure (SMILES) | CPE inhibition |
| --- | --- |
| COc1ccc(/C=N/OCC(=O)NC(c2ccccc2)c2ccccc2)cc1OC | 7.42% (inactive) |
| CCOC(=O)NC(NC(=S)Nc1ccccc1OC)C(Cl)(Cl)Cl (stereo unspecified) | 1.97% (inactive) |
| O=C(CCCC(=O)N1CCN(c2ccc([N+](=O)[O-])cc2)CC1)c1ccccc1 | 0.355% (inactive) |
| Cc1ccc(N=Nc2ccc(O)c3ncccc23)cc1 | 0.345% (inactive) |
| Cc1ccc(-n2c(=S)[nH]c3nc4c(cc3c2=O)COC(C)(C)C4)cc1 | inactive |
| Cc1cc(C)c(S(=O)(=O)Nc2ccccc2-c2ccccc2)c(C)c1 | 20.4% (active) |
| CCN1CCS/C1=C/C=C/C1=[N+](CC)CCS1 | 0.14% (inactive) |
| O=C(Nc1ccc(Cl)c(C(F)(F)F)c1)[C@@H]1CC=C[C@@H]2CCN(Cc3ccc(Cl)c(Cl)c3)C(=O)[C@@H]21 | 9.69% (inactive) |
| Cc1ccccc1-n1c(C)nnc1SCC(=O)NC1CCCc2ccccc21 (stereo unspecified) | 0.065% (inactive) |
| COc1cccc(C(C)NC(=O)c2c(F)cccc2Cl)c1 (stereo unspecified) | 0.965% (inactive) |
| O=C(CSc1nnc(-c2ccncc2)o1)NCc1ccccc1Cl | inactive |
| CCOc1ccc(NC(=O)CNC(=O)COc2ccccc2)cc1 | 0.38% (inactive) |
| CCOc1ccc(C(=O)Nc2cccc(-c3nc4ccccc4[nH]3)c2C)cc1[N+](=O)[O-] | 1.88% (inactive) |
| COc1cc(C(=O)NCC(c2cccs2)N(C)C)cc(Cl)c1OC(C)C (stereo unspecified) | 0.015% (inactive) |
| Cc1ccc2nc(N3CC(=O)Nc4ccccc43)nc(-c3ccccc3)c2c1 | 1.55% (inactive) |
| Cc1ccc2c(c1)/C(=N/N1C(=O)c3ccccc3C1=O)C(=O)N2 | inactive |
| COc1cc(C(=O)NC(=S)N(CCc2ccccc2)CCc2ccccc2)cc(OC)c1OC | inactive |
| COc1cc(NC(=O)CN2CCC(C)CC2)c(C)cc1[N+](=O)[O-] | inactive |
| CCCc1cc(=O)[nH]c(SCC(=O)N2CCN(S(=O)(=O)c3ccc4ccccc4c3)CC2)n1 | inactive |
| COc1cc2cc(CN(Cc3cccs3)C(=S)Nc3ccccc3)c(=O)[nH]c2cc1OC | 6.21% (inactive) |
| COc1ccc(NC(=O)CCC(=O)OCc2ccc(Br)cc2)cc1 | 0.265% (inactive) |
| CCSc1nnc(CNC(=O)C23CC4CC(CC(C4)C2)C3)n1C1CCCCC1 | 5.44% (inactive) |
| COc1ccc2c(c1)[C@H]1[C@H](CO2)[C@H](c2ccccc2)[C@]2(C)C(=O)Nc3cc(Cl)ccc3C(=O)N12 | 11% (inactive) |

| Structure (SMILES) | CPE inhibition |
| --- | --- |
| COC(=O)c1ccccc1NC(=S)N(Cc1ccc2c(c1)OCO2)Cc1cc2ccc(C)cc2[nH]c1=O | 33% (active) |
| COc1ccc(C)cc1NC(=O)C(OC(=O)c1cc(C)oc1C)c1ccccc1 (stereo unspecified) | 1.23% (inactive) |
| CCOC(=O)CCCNC(=O)COC(=O)[C@@H]1CCCN1S(=O)(=O)c1ccc(Cl)cc1 | inactive |
| COc1ccc(-c2csc3ncnc(Oc4ccc5c(C)cc(=O)oc5c4)c23)cc1 | inactive |
| CC(C(=O)NC1CCCc2ccccc21)N1CCN(c2ccc(F)cc2)CC1 (stereo unspecified) | 0.305% (inactive) |
| O=C(C[n+]1cc(-c2ccccc2)n2c1CCC2)N1c2ccccc2Sc2ccccc21 | 2.94% (inactive) |
| O=C(NCCc1ccccc1)C(=O)Nc1nccs1 | 0.515% (inactive) |
| N=C(N)SCc1nc2ccccc2c(=O)n1-c1ccccc1 | inactive |
| C=CCOC(=O)C1=C[C@@H](c2coc3ccccc3c2=O)C[C@@H](OCCCCO)O1 | inactive |
| COc1cc(NC(=S)NC(=O)CC(C)C)ccc1NC(=O)c1cc2ccccc2o1 | 0.02% (inactive) |
| Cc1ccc(CN2C(=O)C(CC(C)C)Nc3ncnc(N4CCN(c5ccccc5)CC4)c32)cc1 (stereo unspecified) | 37.1% (active) |
| CN(CC(=O)Nc1ccc(S(=O)(=O)N2CCCC2)cc1)Cc1cccc(Cl)c1Cl | 9% (active) |
| NC(=O)C1(NC(=O)[C@@H]2CC3(CC(c4cccc(NC(=O)[C@@H]5CCC(=O)N5)c4)=NO3)CN2C(=O)c2cnccn2)CC1 (stereo partly specified) | 0.745% (inactive) |
| O=C(NCc1nnc(SCc2ccc(C(F)(F)F)cc2)n1-c1ccccc1)C12CC3CC(CC(C3)C1)C2 | 9.12% (active) |
| CSc1nc(N2CCOCC2)nc2ccc(C)cc12 | 11.8% (active) |
| COc1ccccc1NC(c1cccnc1)c1ccc2cccnc2c1O (stereo unspecified) | 0.795% (inactive) |
| O=C(COC(=O)Cc1c[nH]c2ccccc12)Nc1cccc2ccccc12 | 0.635% (inactive) |
| CCCCn1c(=N)n(CCOc2ccc(C)cc2)c2ccccc21 | inactive |
| O=C(O)c1ccc(NC(=O)c2cccc(N3C(=O)C4C5CCC(C5)C4C3=O)c2)cc1 (stereo unspecified) | 1.22% (inactive) |
| Cc1ccc(O)c(-c2cc(C(=O)Nc3ccc(S(=O)(=O)Nc4nc(C)cc(C)n4)cc3)[nH]n2)c1 | inactive |
| O=C1c2cccc3cccc(c23)C(=O)N1CCN1CCN(CC(O)COc2ccc3ccccc3c2)CC1 (stereo unspecified) | inactive |
| O=C(COC(=O)CNS(=O)(=O)c1cccc(Br)c1)Nc1ccccc1Sc1ccccc1 | inactive |
| Cc1ccc(S(=O)(=O)N2CCC(=O)N(CCOCc3ccccc3)CC2)cc1 | 0.27% (inactive) |

| Structure (SMILES) | CPE inhibition |
| --- | --- |
| O=[N+]([O-])c1cccc(N/N=C/c2cccc3ccccc23)c1 | 0.555% (inactive) |
| O=C(NCc1ccccc1)/C(=C/c1ccc(OC(F)F)cc1)c1ccccc1 | 9.52% (active) |
| CCCCCCCNC(=O)C1(CC2CC(c3ccc(Cl)cc3)=NO2)CCN(C(=O)C2(C)CC2)CC1 (stereo unspecified) | 1.24% (inactive) |
| CC(C)Oc1cccc(C(=O)NC(=S)NCc2cccnc2)c1 | 2.73% (inactive) |
| CCn1c(SCC(=O)N2c3ccccc3CCc3ccccc32)nnc1-c1ccc(OC)cc1 | 1.05% (inactive) |
| CC(C)CC(COCc1ccc(Cl)cc1)N1CCN(C(=O)c2ccc(C(F)(F)F)cc2)CCC1=O (stereo unspecified) | 12.7% (active) |
| CC(C)c1ccc(NC(=S)NCCc2c[nH]c3ccccc23)cc1 | inactive |
| CCN1C(=O)[C@H]2[C@@H](c3ccc(C)cc3)N3C(=O)N(c4ccc(OC)cc4)C(=O)[C@@]3(CC)[C@H]2C1=O | 0.62% (inactive) |
| CCC[C@@H](NS(=O)(=O)c1ccc(C)cc1)C(=O)Oc1ccc2c3c(c(=O)oc2c1)CCC3 | inactive |
| S=C(NCCc1ccccc1)N/N=C/c1ccccc1Cl | 18.4% (active) |
| Clc1ccc2nc(-c3ccncc3)cc(-c3ccccc3)c2c1 | 2.25% (inactive) |
| O=C1c2cccc(OCc3ccc(F)cc3)c2CCN1Cc1ccccc1 | 11.8% (active) |
| COc1ccc(N(C(=O)CSCC(=O)Nc2cc(C)on2)C(C(=O)NC2CCCCC2)c2ccc(O)c(O)c2)cc1 (stereo unspecified) | inactive |
| COc1cccc(NC(=O)CN2C(=O)C(c3ccc(C)cc3)=NC23CCCCCC3)c1 | 3.59% (inactive) |
| COc1ccc(N=C2SC(CC(=O)Nc3ccccc3F)C(=O)N2Cc2ccco2)cc1 (stereo unspecified) | 0.295% (inactive) |
| Cc1cccc(-c2nsc(SCC(=O)NCc3ccc4c(c3)OCO4)n2)c1 | 0.255% (inactive) |
| COc1ccc(NC(=O)CSc2ccccc2)cc1S(=O)(=O)N1CCCCC1 | inactive |
| O=C(Nc1ccc(-c2nc3ccccc3[nH]2)cc1)c1ccccc1NS(=O)(=O)c1ccc(F)cc1 | 0.325% (inactive) |
| O=[N+]([O-])c1ccc(N2CCOCC2)cc1SCc1ccco1 | 0.08% (inactive) |
| O=C(COC(=O)c1ccccc1Cl)NC(=O)NCc1ccccc1 | inactive |
| CCOC(=O)c1cc(-c2ccccc2)sc1NC(=O)CC | inactive |
| Cc1cccc(OCCCC(=O)Nc2ccc(N(C)C)cc2)c1 | 0.66% (inactive) |
